PubChem BioAssay (NCI)
The panel holds about 83,000 compounds, 20% with a hit somewhere; the sample as a whole holds those more often.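 Method: cells in 96-well plates; compound added at one concentration; 48 h incubation; percent growth measured; values under 10 scored active.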 Active and inactive are the calls of the source.

Columns and labels:
Assay in all cases: NCI-60 one-dose screen, 48 h (100 = growth as untreated, 0 = no growth, -100 = all killed)
Details in all cases: 10 µM unless noted
SR leukemia = system: SR leukemia
RPMI-8226 leukemia = system: RPMI-8226 leukemia
OVCAR-8 ovarian = system: OVCAR-8 ovarian
OVCAR-5 ovarian = system: OVCAR-5 ovarian
OVCAR-4 ovarian = system: OVCAR-4 ovarian
SK-OV-3 ovarian = system: SK-OV-3 ovarian
IGROV1 ovarian = system: IGROV1 ovarian
OVCAR-3 ovarian = system: OVCAR-3 ovarian
HS 578T breast = system: HS 578T breast
NCI/ADR-RES ovarian = system: NCI/ADR-RES ovarian

Measured: growth

COc1ccc2c(c1)N(CCO)C1=C(C(=O)OC1)C2c1cccc(F)c1 (stereo not given)
inactive: SR leukemia 16% | RPMI-8226 leukemia 21.3% | OVCAR-8 ovarian 11% | OVCAR-5 ovarian 44.6% | OVCAR-4 ovarian 51.5% | SK-OV-3 ovarian 23.2% | IGROV1 ovarian 34.5% | HS 578T breast 34.2% | NCI/ADR-RES ovarian 15.6%
active: OVCAR-3 ovarian -16.7%

CCNCCNc1cc(C2CCCCC2)c(C#N)c2nc3ccccc3n12
active: SR leukemia -10.4% | RPMI-8226 leukemia -13.9% | IGROV1 ovarian 7.32% | OVCAR-3 ovarian -67.9% | HS 578T breast -5.65%
inactive: OVCAR-8 ovarian 26.2% | OVCAR-5 ovarian 18.2% | OVCAR-4 ovarian 28.3% | SK-OV-3 ovarian 28.2% | NCI/ADR-RES ovarian 35.5%

C1CN(SSN2CCOCC2)CCO1
inactive: SR leukemia 13.3% [100 µM] | OVCAR-5 ovarian 35.8% [100 µM] | SK-OV-3 ovarian 101% [100 µM] | IGROV1 ovarian 54.8% [100 µM] | HS 578T breast 41% [100 µM]
active: RPMI-8226 leukemia 1.55% [100 µM] | OVCAR-8 ovarian -25.2% [100 µM] | OVCAR-4 ovarian -51.7% [100 µM] | OVCAR-3 ovarian -82.2% [100 µM] | NCI/ADR-RES ovarian 2.69% [100 µM]

CCN(C)S(=O)(=O)Nc1cccc(Nc2ncnc3cc(NC(=O)CCl)ccc23)c1Cl
active: SR leukemia 6.73% | RPMI-8226 leukemia -6.79% | OVCAR-8 ovarian 2.03% | OVCAR-5 ovarian -17.5% | IGROV1 ovarian -7.09% | OVCAR-3 ovarian -65.1%
inactive: OVCAR-4 ovarian 14.9% | SK-OV-3 ovarian 23.4% | HS 578T breast 13.4% | NCI/ADR-RES ovarian 59.3%

N=C(N)c1ccc(-c2ccc(-c3ccccc3)o2)cc1
active: SR leukemia -29.3% | RPMI-8226 leukemia -36.7% | OVCAR-8 ovarian -59.3% | OVCAR-5 ovarian -10.9% | OVCAR-4 ovarian -4.49% | SK-OV-3 ovarian -18.3% | IGROV1 ovarian -25.7% | OVCAR-3 ovarian -38.4% | HS 578T breast -18.1% | NCI/ADR-RES ovarian -5.17%

CCSc1nc2scc(C)c2c(=O)[nH]1
inactive: SR leukemia 101% | RPMI-8226 leukemia 101% | OVCAR-8 ovarian 99.3% | OVCAR-5 ovarian 99.8% | OVCAR-4 ovarian 96.7% | SK-OV-3 ovarian 98.5% | IGROV1 ovarian 102% | OVCAR-3 ovarian 107% | HS 578T breast 95.5% | NCI/ADR-RES ovarian 102%

O=C(CN1C(=O)S/C(=C\c2ccccc2)C1=O)Nc1ncc(Cc2ccccc2Cl)s1
inactive: SR leukemia 113% | RPMI-8226 leukemia 103% | OVCAR-8 ovarian 93.3% | OVCAR-5 ovarian 103% | OVCAR-4 ovarian 89.6% | SK-OV-3 ovarian 102% | IGROV1 ovarian 94.6% | OVCAR-3 ovarian 109% | HS 578T breast 102% | NCI/ADR-RES ovarian 96.2%

O=C(Nc1cccc2ccccc12)NC1CC1
inactive: SR leukemia 109% | RPMI-8226 leukemia 105% | OVCAR-8 ovarian 101% | OVCAR-5 ovarian 110% | OVCAR-4 ovarian 102% | SK-OV-3 ovarian 97.1% | IGROV1 ovarian 122% | OVCAR-3 ovarian 114% | HS 578T breast 108% | NCI/ADR-RES ovarian 111%

O=C1c2ccc3c4c5ccc(c24)C(=O)N1CCCOCCCCOCCCNCc1ccc(cc1)CNCCCOCCCCOCCCN(C3=O)C5=O
active: SR leukemia -10.9% | RPMI-8226 leukemia 3.9% | OVCAR-8 ovarian -29.6% | OVCAR-5 ovarian -63.3% | OVCAR-4 ovarian -97.8% | IGROV1 ovarian -78.4% | OVCAR-3 ovarian -27.2%
inactive: SK-OV-3 ovarian 12.9% | HS 578T breast 85.6% | NCI/ADR-RES ovarian 90%

Cc1c(-c2ccc(O)cc2)n(Cc2ccc(OCCN3CCCCCC3)cc2)c2ccc(O)cc12
active: SR leukemia 1.53%
inactive: RPMI-8226 leukemia 57.5% | OVCAR-8 ovarian 84.7% | OVCAR-5 ovarian 87.9% | OVCAR-4 ovarian 78.1% | SK-OV-3 ovarian 81.3% | IGROV1 ovarian 85.7% | OVCAR-3 ovarian 85.1% | HS 578T breast 68.4% | NCI/ADR-RES ovarian 85.7%

C#COc1cccc(Nc2c(C#N)cnc3ncc(NC(=O)CCl)cc23)c1
active: RPMI-8226 leukemia -18.2% [6.25 µM] | OVCAR-3 ovarian 7.58% [6.25 µM]
inactive: SR leukemia 10.2% [6.25 µM] | OVCAR-8 ovarian 32.2% [6.25 µM] | OVCAR-5 ovarian 42.9% [6.25 µM] | OVCAR-4 ovarian 54.5% [6.25 µM] | SK-OV-3 ovarian 60.4% [6.25 µM] | IGROV1 ovarian 14.1% [6.25 µM] | HS 578T breast 66.8% [6.25 µM] | NCI/ADR-RES ovarian 76.5% [6.25 µM]

Cc1ccc(C)n1-c1ccccc1-n1c(C)ccc1C
inactive: SR leukemia 93.2% | RPMI-8226 leukemia 148% | OVCAR-8 ovarian 102% | OVCAR-5 ovarian 118% | OVCAR-4 ovarian 105% | SK-OV-3 ovarian 109% | IGROV1 ovarian 92.9% | OVCAR-3 ovarian 120% | HS 578T breast 117% | NCI/ADR-RES ovarian 116%

CC1CCN(S(=O)(=O)c2ccc(S(=O)(=O)N3CCCC(c4nc5c(nnn5Cc5cccc(Cl)c5)c(=O)[nH]4)C3)cc2)CC1 (stereo not given)
inactive: SR leukemia 10.5% | RPMI-8226 leukemia 19.9% | OVCAR-8 ovarian 61.5% | OVCAR-5 ovarian 97.1% | OVCAR-4 ovarian 64.5% | SK-OV-3 ovarian 72.9% | IGROV1 ovarian 60% | OVCAR-3 ovarian 34.3% | HS 578T breast 33.1% | NCI/ADR-RES ovarian 88.6%

CC(=O)n1nc(C(=O)OC(C)(C)c2ccccc2)c2ccccc21
inactive: SR leukemia 95.3% | RPMI-8226 leukemia 102% | OVCAR-8 ovarian 95.4% | OVCAR-5 ovarian 80.7% | OVCAR-4 ovarian 93% | SK-OV-3 ovarian 88.2% | IGROV1 ovarian 96.7% | OVCAR-3 ovarian 101% | HS 578T breast 100% | NCI/ADR-RES ovarian 89.5%

Nc1cc(C(=O)NC[C@H]2CN(c3ccc(N4CCC(C(=O)O)CC4)cc3)C(=O)O2)ccc1Cl
inactive: SR leukemia 95.4% | RPMI-8226 leukemia 100% | OVCAR-8 ovarian 103% | OVCAR-5 ovarian 96.1% | OVCAR-4 ovarian 107% | SK-OV-3 ovarian 113% | IGROV1 ovarian 103% | OVCAR-3 ovarian 114% | HS 578T breast 107% | NCI/ADR-RES ovarian 103%

O=C1/C(=C\c2ccc3nccnc3c2)SC(=S)N1CCc1ccc(O)cc1
inactive: SR leukemia 68.9% | RPMI-8226 leukemia 68.2% | OVCAR-8 ovarian 98.4% | OVCAR-5 ovarian 102% | OVCAR-4 ovarian 88.1% | SK-OV-3 ovarian 113% | IGROV1 ovarian 94.1% | OVCAR-3 ovarian 101% | HS 578T breast 94.3% | NCI/ADR-RES ovarian 101%

COc1cc2c(cc1OCCCN1CCN(CCCOc3cc4c(cc3OC)C(=O)N3CC(F)(F)C[C@H]3C=N4)CC1)N=C[C@@H]1CC(F)(F)CN1C2=O
inactive: SR leukemia 37.5% | OVCAR-8 ovarian 62.2% | OVCAR-5 ovarian 41.2% | OVCAR-4 ovarian 83% | SK-OV-3 ovarian 84.9% | IGROV1 ovarian 60.9% | OVCAR-3 ovarian 54.6% | NCI/ADR-RES ovarian 111%
active: RPMI-8226 leukemia 5.91% | HS 578T breast -0.618%

COc1cc(/C=C2/C=C(c3ccccc3)N(CCc3ccc(S(N)(=O)=O)cc3)C2=O)cc(OC)c1OC
inactive: SR leukemia 82.4% | RPMI-8226 leukemia 66.8% | OVCAR-8 ovarian 91.6% | OVCAR-5 ovarian 118% | OVCAR-4 ovarian 101% | SK-OV-3 ovarian 103% | IGROV1 ovarian 101% | OVCAR-3 ovarian 110% | HS 578T breast 98.2% | NCI/ADR-RES ovarian 99.6%

Cn1cc(-c2csc(-c3c[nH]c4ccccc34)n2)c2cnccc21
active: SR leukemia -7.21% | RPMI-8226 leukemia -28% | OVCAR-3 ovarian -59.8%
inactive: OVCAR-8 ovarian 18.2% | OVCAR-5 ovarian 75.4% | OVCAR-4 ovarian 14.3% | SK-OV-3 ovarian 85.3% | IGROV1 ovarian 47.3% | HS 578T breast 88.3% | NCI/ADR-RES ovarian 35.9%

CC1OC(n2c3ccccc3c3c4c(c5c6ccccc6[nH]c5c32)C(=O)N(CCN2CCCC2)C4=O)CC(O)C1O (stereo not given)
inactive: OVCAR-8 ovarian 53.1% | OVCAR-5 ovarian 78.1% | OVCAR-4 ovarian 22.9% | SK-OV-3 ovarian 32.1% | IGROV1 ovarian 48.9% | OVCAR-3 ovarian 60.2% | HS 578T breast 58.2% | NCI/ADR-RES ovarian 54.1%
active: SR leukemia -2.62% | RPMI-8226 leukemia 5.56%

CC1CCN(CCOc2ccc(CNc3ccc4nc(CCC5CCCCC5)[nH]c4c3)cc2)CC1
inactive: SR leukemia 14.4% | OVCAR-8 ovarian 43.1% | OVCAR-5 ovarian 59.9% | OVCAR-4 ovarian 50.4% | SK-OV-3 ovarian 80.4% | IGROV1 ovarian 43.1% | OVCAR-3 ovarian 66.3% | HS 578T breast 27.5% | NCI/ADR-RES ovarian 51%
active: RPMI-8226 leukemia -15.7%

CCC(C)N(CCNc1cc(OC)cc2cccnc12)CC(C)C (stereo not given)
inactive: SR leukemia 85.4% | RPMI-8226 leukemia 70.3% | OVCAR-8 ovarian 90.9% | OVCAR-5 ovarian 99.6% | OVCAR-4 ovarian 16.4% | SK-OV-3 ovarian 95.1% | IGROV1 ovarian 53.6% | OVCAR-3 ovarian 65.2% | HS 578T breast 110% | NCI/ADR-RES ovarian 83.5%

Oc1c(Br)cc(Br)c2ccc(Cn3cc(-c4ccccc4C(F)(F)F)nn3)nc12
inactive: RPMI-8226 leukemia 45.4% | OVCAR-8 ovarian 92.9% | OVCAR-5 ovarian 100% | OVCAR-4 ovarian 79.4% | SK-OV-3 ovarian 116% | IGROV1 ovarian 107% | OVCAR-3 ovarian 51.5% | HS 578T breast 105% | NCI/ADR-RES ovarian 105%
active: SR leukemia 2.33%

COc1cc2c(c(OC)c1OC)CCC(c1cccc(C(=O)Nc3cccc(Cl)c3)c1)O2 (stereo not given)
inactive: SR leukemia 30.5% | RPMI-8226 leukemia 39.1% | OVCAR-8 ovarian 75.1% | OVCAR-5 ovarian 75.3% | OVCAR-4 ovarian 70.3% | SK-OV-3 ovarian 64.9% | IGROV1 ovarian 63.8% | OVCAR-3 ovarian 85.3% | HS 578T breast 80.2% | NCI/ADR-RES ovarian 83.8%
